Data on 19 molecules can be found in ChEMBL document CHEMBL3988442, “University of Dundee, Small-Polar-MMV Screening Library” (2021).

In the assay the target is T1, Aspartate--tRNA(Asp/Asn) ligase (Mycobacterium tuberculosis (strain ATCC 25618 / H37Rv)) (UniProt P9WFW3).
T1 sequence (whole entry): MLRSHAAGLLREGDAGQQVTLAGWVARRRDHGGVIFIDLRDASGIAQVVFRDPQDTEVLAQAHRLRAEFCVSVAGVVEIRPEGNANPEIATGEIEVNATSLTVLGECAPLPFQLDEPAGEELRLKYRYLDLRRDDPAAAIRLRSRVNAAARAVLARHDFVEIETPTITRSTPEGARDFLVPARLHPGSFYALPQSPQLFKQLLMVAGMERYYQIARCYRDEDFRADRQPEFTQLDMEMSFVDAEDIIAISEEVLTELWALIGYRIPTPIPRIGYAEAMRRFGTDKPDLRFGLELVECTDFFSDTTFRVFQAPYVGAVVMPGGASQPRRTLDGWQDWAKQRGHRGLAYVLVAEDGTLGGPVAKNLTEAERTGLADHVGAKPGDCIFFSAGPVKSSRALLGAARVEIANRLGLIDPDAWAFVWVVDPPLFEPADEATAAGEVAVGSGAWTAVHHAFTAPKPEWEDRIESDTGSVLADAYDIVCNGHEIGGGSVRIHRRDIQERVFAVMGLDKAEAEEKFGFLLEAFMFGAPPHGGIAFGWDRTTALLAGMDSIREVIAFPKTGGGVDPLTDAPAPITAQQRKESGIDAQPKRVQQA
Description: Assay for Asp RNA synthetase-1 from Mycobacterium tuberculosis. The arrangement: scale not given: in the data most compounds retested in dose-response had high values. The assay is classed as functional. The note with it: 30 µM.
Turning to `Cc1cc(C)n(C2CN(CC(=O)N3CCOCC3)C2)n1`, the Percent Effect is -0.655%.
As to `Cc1ccc(C(=O)NCCNc2ncccc2C#N)c(=O)[nH]1`, the Percent Effect was -1.85%.
Turning to `Cc1ccccc1N1CC2(CCN(S(=O)(=O)C3CC3)C2)CC1=O` (centres undefined), the Percent Effect was -1.07%.
The same measure for `CN(C)CCNC(=O)c1ccc(OC2CCN(S(C)(=O)=O)CC2)c(Cl)c1`: 1.85%; for `Cc1cc(C)n(CC2CCCN2C(=O)CCCc2ccccn2)n1` (centres undefined): -1.59%.
The same measure for `Cc1noc2ncc(C(=O)NCC3CCN(C(C)C)C3)cc12` (centres undefined): 1.08%.
The same measure for `COc1ncc(NC(=O)Nc2cc(C)ccc2OC)cn1`: 1.65%; for `Cc1cc(N2CCC(CC(N)=O)CC2)nc(-c2ccncc2)n1`: 6.11%.
On to `Cc1nc(C)n(CC2CCCN(Cc3cccc(C#N)c3)C2)n1` (centres undefined), for which the Percent Effect worked out at 3.85%.
The same measure for `CCSCC(C)NCc1nncn1C1CCCCC1` (centres undefined): 1.39%.
The value for `Cc1nc(C)n(C2CCCN(C(=O)c3cc4ccccc4n3C)C2)n1` (centres undefined) was -0.634%; that for `O=C(c1cccs1)N1CCC2(C1)c1ccccc1S(=O)(=O)N2CC1CC1` (centres undefined) was -6.49%; that for `CC(C)c1ccc(C(O)Cn2c(=O)c(C#N)cn(C3CC3)c2=O)cc1` (centres undefined) was 2.61%.
The same measure for `O=C1COc2cc(C(=O)NS(=O)(=O)c3ccccc3F)ccc2N1`: -0.702%; for `Cc1nc(CN(C)C(=O)Nc2cnn(CC3CCCO3)c2)cs1` (centres undefined): 2.17%; for `COc1cc(S(=O)(=O)N2CCCc3ccccc32)cc(C(=O)O)c1OC`: 7.13%.
Regarding `CCc1nc(CN2CCN(C(=O)COCc3ccccc3)CC2)no1`, the Percent Effect was -1.88%.
As to `O=C(c1cnccn1)N1CCc2ncnc(-c3cccnc3)c2CC1`, the Percent Effect is -2.48%.
The same measure for `CCc1ccc(CN2C[C@@H]3OCCN(c4ccnc(N(C)C)n4)[C@@H]3C2)o1`: -6.22%.
